In PubChem BioAssay AID2073 (Sanford-Burnham Center for Chemical Genomics, 2009):
“And” between values parts separate entries of the source, which are not always exact repeats. Identical values can stand only once. About 570 (0.2%) of roughly 290,000 compounds were called active. Roughly 1% stayed inconclusive and do not appear here. No stated cut-off is given here; in the data, active means inhibition mostly above about 51% (no sharp cut-off); inconclusive means no clear call, values can overlap the other calls; inactive means mostly below about 53%. The entries come from a sample that favours actives as a whole.

Target: Voltage-dependent N-type calcium channel subunit alpha-1B (Homo sapiens) (UniProt Q00975)
Sequence (Q00975 whole entry, looked up): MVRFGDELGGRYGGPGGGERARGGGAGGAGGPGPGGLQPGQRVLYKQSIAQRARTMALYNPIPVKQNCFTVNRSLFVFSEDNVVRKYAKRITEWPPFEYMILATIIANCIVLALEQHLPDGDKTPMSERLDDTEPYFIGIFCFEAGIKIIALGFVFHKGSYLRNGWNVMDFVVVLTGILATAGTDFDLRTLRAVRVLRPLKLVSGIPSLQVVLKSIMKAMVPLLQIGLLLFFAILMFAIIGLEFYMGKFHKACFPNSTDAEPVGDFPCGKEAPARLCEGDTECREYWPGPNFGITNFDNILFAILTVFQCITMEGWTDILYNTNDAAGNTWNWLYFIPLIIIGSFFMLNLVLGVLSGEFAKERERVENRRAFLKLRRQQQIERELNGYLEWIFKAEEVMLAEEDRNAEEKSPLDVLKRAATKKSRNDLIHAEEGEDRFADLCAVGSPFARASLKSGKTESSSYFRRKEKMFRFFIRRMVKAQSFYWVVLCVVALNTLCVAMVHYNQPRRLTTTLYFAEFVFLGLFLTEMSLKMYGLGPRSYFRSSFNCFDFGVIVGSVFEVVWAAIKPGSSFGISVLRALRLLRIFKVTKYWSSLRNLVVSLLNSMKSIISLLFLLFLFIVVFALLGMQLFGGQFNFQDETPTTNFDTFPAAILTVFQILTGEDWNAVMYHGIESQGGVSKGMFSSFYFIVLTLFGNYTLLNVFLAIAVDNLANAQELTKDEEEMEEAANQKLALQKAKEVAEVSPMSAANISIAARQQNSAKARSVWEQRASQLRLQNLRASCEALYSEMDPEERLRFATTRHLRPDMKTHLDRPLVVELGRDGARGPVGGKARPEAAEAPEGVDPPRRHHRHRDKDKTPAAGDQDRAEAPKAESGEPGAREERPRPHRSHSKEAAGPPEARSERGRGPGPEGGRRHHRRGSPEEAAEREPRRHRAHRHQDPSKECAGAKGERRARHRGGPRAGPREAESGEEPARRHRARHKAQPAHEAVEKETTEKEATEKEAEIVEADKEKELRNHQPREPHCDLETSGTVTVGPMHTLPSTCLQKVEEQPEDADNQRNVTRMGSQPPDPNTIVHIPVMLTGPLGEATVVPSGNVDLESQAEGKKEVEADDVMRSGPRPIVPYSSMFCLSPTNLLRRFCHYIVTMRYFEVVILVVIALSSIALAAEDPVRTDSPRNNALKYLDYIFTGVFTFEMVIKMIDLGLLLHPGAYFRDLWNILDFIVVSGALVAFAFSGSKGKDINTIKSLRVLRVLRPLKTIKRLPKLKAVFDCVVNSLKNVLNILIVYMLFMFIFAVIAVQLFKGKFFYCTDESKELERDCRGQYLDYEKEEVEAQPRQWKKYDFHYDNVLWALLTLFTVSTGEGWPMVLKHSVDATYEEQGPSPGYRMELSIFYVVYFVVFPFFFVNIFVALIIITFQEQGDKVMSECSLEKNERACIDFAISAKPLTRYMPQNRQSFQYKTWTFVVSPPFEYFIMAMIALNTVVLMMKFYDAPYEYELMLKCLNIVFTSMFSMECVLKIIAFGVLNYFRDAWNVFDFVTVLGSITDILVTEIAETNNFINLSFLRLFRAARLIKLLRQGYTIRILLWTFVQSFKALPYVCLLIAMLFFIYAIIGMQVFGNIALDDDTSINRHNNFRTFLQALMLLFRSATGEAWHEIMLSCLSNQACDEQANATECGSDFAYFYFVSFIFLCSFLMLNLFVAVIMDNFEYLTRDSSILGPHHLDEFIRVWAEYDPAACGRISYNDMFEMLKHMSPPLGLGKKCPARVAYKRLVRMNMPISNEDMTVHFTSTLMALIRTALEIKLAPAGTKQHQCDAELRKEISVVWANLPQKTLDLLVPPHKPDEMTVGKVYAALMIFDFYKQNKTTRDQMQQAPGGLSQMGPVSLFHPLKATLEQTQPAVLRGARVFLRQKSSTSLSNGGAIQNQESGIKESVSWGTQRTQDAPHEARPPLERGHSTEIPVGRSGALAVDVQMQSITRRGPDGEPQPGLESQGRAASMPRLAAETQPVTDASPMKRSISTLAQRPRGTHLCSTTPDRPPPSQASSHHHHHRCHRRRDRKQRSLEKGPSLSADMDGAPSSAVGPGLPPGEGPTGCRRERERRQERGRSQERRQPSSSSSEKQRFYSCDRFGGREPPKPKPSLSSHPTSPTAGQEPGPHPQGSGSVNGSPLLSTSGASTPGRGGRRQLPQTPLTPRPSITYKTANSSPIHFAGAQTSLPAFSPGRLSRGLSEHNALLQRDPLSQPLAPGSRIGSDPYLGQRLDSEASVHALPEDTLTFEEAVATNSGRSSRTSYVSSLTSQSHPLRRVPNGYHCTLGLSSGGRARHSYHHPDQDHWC
Assay: disruptors of CaV2.2 binding to Mint1 – biochemical, HTRF (AID 2073)
Conditions: HTRF protein-protein interaction, Mint1-CaV2.2, at 20 µM, stronger effect = higher value
[1] = measured here: average of repeat tests

In the case of `O=C(N/N=C1\CCCc2ccccc21)c1cccc(Br)c1`, the inhibition is reported as -12.7% (inactive).
For `CCOC(=O)/C(C#N)=C/c1cccc(F)c1`, the inhibition was 15.3% (inactive).
`COc1ccc2c(n1)Sc1nc3ccccc3nc1N2` was tested, and the inhibition was 78.9% (active).
`CCc1nnc(N/N=C/c2c(Cl)cccc2Cl)n1N` was tested, and the inhibition was -7.9% (inactive).
`CCC1Oc2ccc(C)cc2N(CC(=O)N(Cc2ccncc2)Cc2ccco2)C1=O` (centres undefined) was tested, and the inhibition was 10.2% (inactive).
With `O=C(O)CCCCC1SCC2NC(=O)NC21` (centres undefined) the inhibition was 8.5% (inactive) and -9.5% (inactive).
In the case of `Cc1cccc(/C=N/N2CCN(c3ccccc3)CC2)c1`, the inhibition is reported as -12.6% (inactive).
With `O=Cc1cnc(N2CCOCC2)nc1` the inhibition was 6.2% (inactive).
For `CCOc1ccc(N2C(=O)CC(S/C(N)=N/N=C/c3cccs3)C2=O)cc1` (centres undefined), the inhibition was 10.6% (inactive).
In the case of `CCCCn1c(O)c(/C=C/C=C/C=Nc2ccccc2)sc1=S`, the inhibition is reported as 71.6% (active).
`CCOC(=O)c1sc2nc3c(SCCC#N)cc(C(=O)c4cc(F)ccc4O)cn3c(=O)c2c1C` was tested, and the inhibition was 43.6% (inactive).
In the case of `CCn1cc(CN2CCCC(C(=O)c3ccc(-c4ccccc4)c(F)c3)C2)cn1` (centres undefined), the inhibition is reported as 6.5% (inactive).
For `Cc1ccc(-c2cc(-c3ccco3)c3c(N)c(C(=O)NN)oc3n2)cc1`, the inhibition was 55.5% (inactive) and the inhibition [1] was 31.3%.
In the case of `CCn1cc(-c2ccnc3cc(C(=O)O)nn23)c(C)n1`, the inhibition is reported as 39.6% (inactive).
For `N#CC1=C(N)SC(N)=C(C#N)C1c1ccc([N+](=O)[O-])cc1`, the inhibition was 68.2% (inactive) and the inhibition [1] was 5%.
For `COc1cc(C2c3c([nH]c(=O)[nH]c3=O)Nc3ccc4ccccc4c32)ccc1O` (centres undefined), the inhibition was -1.1% (inactive).
With `CC1CCN(C(=O)CCc2ccc(S(=O)(=O)NC(C)C)cc2)CC1` the inhibition was 28.5% (inactive).
In the case of `O=C([C@@H]1Cc2ccccc2CN1)N1CCN(Cc2ccccc2)CC1`, the inhibition is reported as 8.9% (inactive).
In the case of `O=C(NNc1nc(-c2ccc(F)cc2)cs1)c1ccccc1`, the inhibition is reported as 71.1% (active).
With `CCOc1ccc(N(CC(=O)NCc2ccco2)S(C)(=O)=O)cc1` the inhibition was 13.2% (inactive).
With `COC(=O)c1sc2ccccc2c1NC(=O)c1ccc(S(=O)(=O)N2CCCCC2C)cc1` (centres undefined) the inhibition was -0.4% (inactive).
`Oc1c(/C=C/C=C/C=Nc2ccccc2)sc(=S)n1Cc1ccccc1` was tested, and the inhibition was 50.6% (active).
With `Cc1ccc(-c2cnn(-c3cccc([N+](=O)[O-])c3)c2N)cc1` the inhibition was 22.4% (inactive).
With `COc1ccc(OC)c(NC(=O)c2c(NC(=O)CCC(=O)O)sc3c2CCCCC3)c1` the inhibition was 65.1% (active).
With `CC(=O)Nc1ccc(NC(=O)c2cc(-c3cc(C)c(C)cc3O)n[nH]2)cc1` the inhibition was -5.1% (inactive).
For `C=CCNC(=O)/C(C#N)=C/c1cn(-c2ccccc2)nc1-c1ccc(OC)c([N+](=O)[O-])c1`, the inhibition was 25.3% (inactive).
In the case of `Cc1cc(N)n2nc(C(F)(F)F)nc2n1`, the inhibition is reported as -3.1% (inactive).
`CCCNC(=O)Cn1sc2nc(C)cc(C)c2c1=O` was tested, and the inhibition was 88.4% (active).
With `O=C(COc1ccccc1[N+](=O)[O-])N/N=C/C=C/c1ccco1` the inhibition was 4.5% (inactive).
With `Cc1cccc(COCC(Cc2ccccc2)N2CCN(C(=O)c3cccc(Cl)c3)CCC2=O)c1` (centres undefined) the inhibition was 1.7% (inactive).
`O=S(=O)(c1ccc(F)cc1)N1CCN(c2ccc(-c3ccccc3)nn2)CC1` was tested, and the inhibition was 41.9% (inactive).
For `Cc1ccc(C(=O)NCCc2nnc3ccc(NCc4ccc5c(c4)OCO5)nn23)cc1`, the inhibition was -1.4% (inactive).
In the case of `COc1ccc(N2C(=O)c3cc4ccccc4cc3C2=O)cc1`, the inhibition is reported as 4.4% (inactive).
With `CCOc1ccccc1C(=O)NC(C(=O)Nc1cccnc1)C(C)C` (centres undefined) the inhibition was 3.3% (inactive).
With `O=C(O)C1CCC(N2C(=O)C3CCCCC3C2=O)CC1` (centres undefined) the inhibition was -2.9% (inactive).
`O=C(COC(=O)/C=C/c1ccc(F)cc1)NCc1ccco1` was tested, and the inhibition was 8.8% (inactive).
With `O=C(CSc1nc2scc(-c3ccco3)c2c(=O)n1-c1ccccc1)NCC1CCCO1` (centres undefined) the inhibition was 55% (active).
`COC(=O)c1ccc(NC(=O)CCn2cccc2)cc1` was tested, and the inhibition was 3.2% (inactive).
`CCCCOC(=O)Nc1nnc(CC)s1` was tested, and the inhibition was 3.8% (inactive).
In the case of `Nc1nc2c(s1)CCc1ccccc1-2`, the inhibition is reported as -30.6% (inactive).
With `Cc1ccc(-n2c(=O)c3cc4c(=O)n(-c5ccc(C)c(C)c5)c(=O)c4c(C(=O)c4ccc(C(=O)O)cc4)c3c2=O)cc1C` the inhibition was 85% (active).
`Cc1c(Cl)sn(-c2ccc(Cl)cc2)c1=O` was tested, and the inhibition was 79.2% (active).
`Cc1ccc(-c2c(C(=O)Nc3ccccc3C)c(C)[nH]c(=S)c2C#N)o1` was tested, and the inhibition was 33.2% (inactive).
In the case of `Oc1c(Br)cc(C=Nc2ccc3nc(-c4ccccc4)[nH]c3c2)c(O)c1Br`, the inhibition is reported as 83.1% (active).
`CCCOc1ccc(/C=C2\SC(N)=NC2=O)cc1OC` was tested, and the inhibition was -3% (inactive).
For `N#Cc1c(N2CCCCC2)nc(N2CCCCC2)c2c1CCN(Cc1ccccc1)C2`, the inhibition was 16.2% (inactive).
In the case of `CN1CCN(S(=O)(=O)c2cccc(C(=O)Oc3ccccc3Cl)c2)CC1`, the inhibition is reported as 14.6% (inactive).
For `Fc1cccc(Cl)c1CNc1ccc(N2CCCC2)cc1`, the inhibition was 54% (active).
For `Cc1ncc(CO)c(/C=N/NC(=S)Nc2ccc(C(C)C)cc2)c1O`, the inhibition was 16.5% (inactive).
`Nc1ccccc1N=c1ssnc1Cl` was tested, and the inhibition was 4.1% (inactive).
`CCCNC(=O)CSc1nccn1Cc1ccco1` was tested, and the inhibition was -17.8% (inactive).
With `COc1ccc(C(=O)Nc2ccc(Cl)cc2C(=O)NCCO)cc1` the inhibition was -1.8% (inactive).
With `COc1ccc(N=C2S/C(=C\c3ccc(OCC(=O)O)cc3)C(=O)N2CCc2c[nH]c3ccccc23)cc1` the inhibition was 35.3% (inactive).
`CNC(=S)NNC(=O)Cc1ccc(OC)c(OC)c1` was tested, and the inhibition was -18.7% (inactive).
In the case of `N#Cc1ccc(N=c2ssnc2Cl)cc1`, the inhibition is reported as 44.2% (inactive).
`COc1ccc(S(=O)(=O)N2c3ccccc3OCC2C(C)(C)C)cc1` (centres undefined) was tested, and the inhibition was 50.4% (active).
`CCOC(=O)c1ccc(-n2cncn2)nc1` was tested, and the inhibition was -2.2% (inactive).
With `Cc1ccc(OCC(=O)N/N=C/C=C/c2ccco2)cc1C` the inhibition was 55.3% (active).
In the case of `O=C(NCc1nnc2c(C(F)(F)F)cc(Cl)cn12)c1ccc2c(c1)OCO2`, the inhibition is reported as 9% (inactive).
For `CCCc1cc(=O)[nH]c(SCC(=O)N2CCC(C)CC2)n1`, the inhibition was 12% (inactive).
For `CC1CCCN(C(=O)c2ccc3c(c2NCCO)C(=O)c2ccccc2C3=O)C1` (centres undefined), the inhibition was -10.5% (inactive).
With `O=C(CSc1nc2c(c(=O)n1-c1ccc(Cl)cc1)SCC2)NCC1CCCO1` (centres undefined) the inhibition was -0.5% (inactive).
For `O=C1CNC(=O)/C1=C/c1ccccc1`, the inhibition was 7.3% (inactive).
`CCc1nn2c(=O)cc(COc3ccc(/C=C4\C(=N)N5N=C(CC(C)C)SC5=NC4=O)cc3)nc2s1` was tested, and the inhibition was 24.6% (inactive).
With `c1ccc(Cc2nnc3sc(-c4cccnc4)nn23)cc1` the inhibition was -12.8% (inactive).
With `O=C(CNC(=O)c1ccc(Cl)cc1)N/N=C/C=C/c1ccccc1` the inhibition was 2.8% (inactive).
In the case of `O=C(O)C1CCC(N2C(=O)c3c(Cl)c(Cl)c(Cl)c(Cl)c3C2=O)CC1` (centres undefined), the inhibition is reported as 81.3% (active).
With `C=CC#CC1(O)CC(C)[N+](C)(C)CC1C` (centres undefined) the inhibition was 17.6% (inactive).
`Fc1ccc(Nc2nnc(C(F)(F)F)s2)cc1Cl` was tested, and the inhibition was 10.6% (inactive).
For `N#Cc1c(C(F)(F)F)cc(C2CC2)[nH]c1=O`, the inhibition was 6.1% (inactive).
`CCOC(=O)/C=c1\s/c(=C\c2c(OCC)ccc3ccccc23)c(=O)n1CC(=O)NCC1CCCO1` (centres undefined) was tested, and the inhibition was 10.3% (inactive).
`COC(=O)C1=C(N)Oc2c(oc(CO)cc2=O)C1c1ccccc1F` (centres undefined) was tested, and the inhibition was 0.2% (inactive).
With `CC(C)OC(=O)c1cc2c(ccn2-c2ccc(F)cc2)n1CC(=O)N1CCN(C(=O)c2ccco2)CC1` the inhibition was 40.4% (inactive).
For `O=C(O)CCNS(=O)(=O)c1ccc(Oc2ccccc2)cc1`, the inhibition was -1.3% (inactive).
`COc1ccc(N2C(=O)N(Cc3ccc(C)cc3)c3ccccc3S2(=O)=O)cc1` was tested, and the inhibition was 5.3% (inactive).
With `O=c1[nH]cnc(O)c1N=Nc1ccccc1` the inhibition was -0.9% (inactive).
`COc1ccc(/C=C2\SC(=O)N(CCC(=O)Nc3ccc(S(=O)(=O)Nc4nccs4)cc3)C2=O)cc1` was tested, and the inhibition was 25.3% (inactive).
`Cc1ccc(CSc2nnc(SCC(=O)N/N=C/C=C/c3ccco3)s2)cc1` was tested, and the inhibition was 35.3% (inactive).
In the case of `Cc1ccc(-n2nnnc2SCc2nc3sc(C)c(C)c3c(=O)[nH]2)cc1`, the inhibition is reported as 12% (inactive).
For `C/C(=N\NC(N)=S)C1(C)CCCCC1`, the inhibition was 1.7% (inactive).
With `Cc1[nH]n(C(N)=S)c(=O)c1N=Nc1cccc([N+](=O)[O-])c1C` the inhibition was 14.9% (inactive).
In the case of `Cc1cc2cc(C(c3nnnn3CC3CCCO3)N3CCCc4ccccc43)c(=O)[nH]c2cc1C` (centres undefined), the inhibition is reported as 70% (active).
With `COc1ccc(/C=C2\SC(N3CCCCC3)=NC2=O)cc1` the inhibition was 3.8% (inactive).
`CC(C)(C)c1cc(N)on1` was tested, and the inhibition was -7.8% (inactive).
`NNC(=O)c1oc2nc(-c3cccs3)cc(-c3ccco3)c2c1N` was tested, and the inhibition was 51.7% (active).
`CCOC(=O)C1CCN(C(=O)CN(c2ccc3c(c2)OCCO3)S(C)(=O)=O)CC1` was tested, and the inhibition was -9.6% (inactive).
For `COc1ccc2c(Cl)c(C(=O)N/N=C3\CCCC(=O)C3)sc2c1`, the inhibition was 50.9% (active).
`CCOc1ccccc1-n1c(SCC(N)=O)nnc1-c1ccccc1` was tested, and the inhibition was -2.1% (inactive).
For `COc1ccc(CNC(=O)Cc2cn(C)c3ccccc23)c(OC)c1`, the inhibition was 5.9% (inactive).
`CCOc1ccccc1-c1c2cc(O)c(=O)cc-2oc2cc(O)c(O)cc12` was tested, and the inhibition was 24.8% (inactive).
With `CNC(=S)NNC(=O)c1c(C)nc2cc(C)ccn12` the inhibition was 0.7% (inactive).
In the case of `O=C(O)CC/C(=C\c1ccc(Cl)c([N+](=O)[O-])c1)c1nc2ccccc2s1`, the inhibition is reported as 6.1% (inactive).
For `Cc1c(NC(=O)C2(C)CCCCC2)c(=O)n(-c2ccccc2)n1C`, the inhibition was -0.1% (inactive).
In the case of `CCCCc1[nH]nc2c1C1(C(=O)N(CC)c3ccccc31)C(C#N)=C(N)O2` (centres undefined), the inhibition is reported as -5.8% (inactive).
In the case of `Cc1ccc(C(=O)NCCSc2ccccc2)cc1S(=O)(=O)Nc1ccccc1`, the inhibition is reported as -1.8% (inactive).
For `O=c1c(Cl)nc2cc(Cl)ccc2n1CCNc1ncc(C(F)(F)F)cc1Cl`, the inhibition was -81.2% (inactive).
With `O=C(Nc1cccc(Cl)c1)Nc1ccccc1C(=O)NCc1ccco1` the inhibition was 3.4% (inactive).
